# Test results: PubChem BioAssay (EPA / NIEHS)
# Where “and” joins values, the source holds several entries; their conditions need not be identical. Equal values may be shown once. Inconclusive results are not listed. The source holds several records for some structures; these can differ, active in one and inactive in another. Calls of active or inactive are those of the source. Rule for the calls: active = hit-call score of the fitted dose curve at least 0.9, where 1 is the maximum; inconclusive = response in the unintended direction; inactive = score below 0.9.
# Assays:
# [1] = target: human Thromboxane A2 Receptor (TXA2), TBXA2R (gene 6915) (UniProt P21731); assay: NVS_GPCR_hTXA2: NovaScreen (NVS) G Protein-Coupled Receptor Assay for human Thromboxane A2 Receptor (TXA2) (AID 2283282);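 note: actives reduce bound radioligand signal relative to DMSO baseline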
# Sequence of human Thromboxane A2 Receptor (TXA2), TBXA2R (gene 6915) (P21731 whole entry, looked up): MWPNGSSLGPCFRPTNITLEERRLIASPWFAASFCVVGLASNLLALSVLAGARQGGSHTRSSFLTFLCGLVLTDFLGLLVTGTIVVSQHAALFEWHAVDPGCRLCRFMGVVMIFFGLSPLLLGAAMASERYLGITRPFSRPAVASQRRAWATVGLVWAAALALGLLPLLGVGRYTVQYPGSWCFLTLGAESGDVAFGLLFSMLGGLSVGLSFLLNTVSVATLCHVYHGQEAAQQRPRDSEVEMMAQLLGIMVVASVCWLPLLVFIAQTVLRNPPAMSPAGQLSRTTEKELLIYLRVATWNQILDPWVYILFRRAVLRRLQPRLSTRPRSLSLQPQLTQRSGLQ
# Description: NVS_GPCR_hTXA2 is a biochemical, single-readout assay that uses extracted gene-proteins from Human platelets in a cell-free assay. Measurements were taken 1 hour after chemical dosing in a 96-well plate.NVS_GPCR_hTXA2 is one of one assay component(s) measured or calculated from the NVS_GPCR_hTXA2 assay. It is designed to make measurements of radioligand binding, a form of binding reporter, as detected with scintillation counting signals by Filter-based radiodetection technology.Data from the assay component NVS_GPCR_hTXA2 was analyzed into 1 assay endpoint. This assay endpoint, NVS_GPCR_hTXA2, was analyzed in the positive analysis fitting direction relative to DMSO as the negative control and baseline of activity. Using a type of binding reporter, loss-of-signal activity can be used to understand changes in the binding as they relate to the gene TBXA2R. Furthermore, this assay endpoint can be referred to as a primary readout, because the performed assay has only produced 1 assay endpoint. To generalize the intended target to other relatable targets, this assay endpoint is annotated to the gpcr intended target family, where the subfamily is rhodopsin-like receptor.
# (§1) Binding assays used specific radioligands (tritiated, iodinated) with non-radioactive competitive displacement ligands in agonist or antagonist protocols (as indicated) and various reference compounds and inhibitors to titrate specific binding to receptors and transporters. Most enzyme assays (CYPs, kinases, phosphatases, proteases, HDACs) used recombinant protein and specific substrates (fluorescence mostly, some colorimetric and radioactive) and inhibitors, followed by a biochemical separation of substrate and product. All assays for the biochemical HTS were initially run in duplicate at a single concentration (10 uM for CYP450 assays and 25 uM for all others). […] Each assay was run with positive and negative controls, and concurrent controls on every plate. The follow-up (secondary) screen tested active chemical-pairs in concentration series, as well as a few additional assays not tested in the primary screen, some selected negative inactives, and several cases re-run in the concentration series for confirmatory purposes.
# [2] = target: human Opioid Receptor Mu (Opiate Mu), OPRM1 (gene 4988) (UniProt P35372); assay: NVS_GPCR_hOpiate_mu: NovaScreen (NVS) G Protein-Coupled Receptor Assay for human Opioid Receptor Mu (Opiate Mu) (AID 2283290);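 note: hits lower bound tracer signal versus DMSO meaning displacement of the ligand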
# Sequence of human Opioid Receptor Mu (Opiate Mu), OPRM1 (gene 4988) (P35372 whole entry, looked up): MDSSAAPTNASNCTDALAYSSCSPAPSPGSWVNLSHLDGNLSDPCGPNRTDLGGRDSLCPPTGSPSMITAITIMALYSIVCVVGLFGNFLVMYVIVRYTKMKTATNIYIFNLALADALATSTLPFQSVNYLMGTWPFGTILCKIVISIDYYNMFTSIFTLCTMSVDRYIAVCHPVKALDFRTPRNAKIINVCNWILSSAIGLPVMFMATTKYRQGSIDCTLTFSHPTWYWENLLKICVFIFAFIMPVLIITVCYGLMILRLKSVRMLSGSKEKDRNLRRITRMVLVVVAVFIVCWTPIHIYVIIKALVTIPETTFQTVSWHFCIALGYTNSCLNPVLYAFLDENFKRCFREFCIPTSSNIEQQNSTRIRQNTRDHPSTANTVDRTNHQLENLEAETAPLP
# In short: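 Primary screen in duplicate at 25 uM, with actives followed in concentration series. CHO-derived receptor membranes, cell-free; bound radioligand read by scintillation counting after filtration at 2.5 h, decrease scored against DMSO.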
# [3] = target: human Peripheral-type Benzodiazepine Receptor (PBR), TSPO (gene 706) (UniProt P30536); assay: NVS_MP_hPBR: NovaScreen (NVS) Membrane Protein Assay for human Peripheral-type Benzodiazepine Receptor (PBR) (AID 2283331);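 note: hits reduce radioligand binding relative to DMSO baseline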
# Sequence of human Peripheral-type Benzodiazepine Receptor (PBR), TSPO (gene 706) (P30536 whole entry, looked up): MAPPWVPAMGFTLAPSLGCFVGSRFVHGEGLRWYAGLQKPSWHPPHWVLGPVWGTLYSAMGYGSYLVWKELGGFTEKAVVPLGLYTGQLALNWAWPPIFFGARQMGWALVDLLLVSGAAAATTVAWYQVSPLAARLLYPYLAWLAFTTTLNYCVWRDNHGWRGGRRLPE
# In short: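 Scintillation counts of filter-bound radioligand served as read-out after 1 h chemical dosing of human colonic membrane preparations. Activity was scored as signal loss against DMSO; initial duplicates at 25 uM, confirmatory concentration series afterward.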
# [4] = target: rat Peripheral-type Benzodiazepine Receptor (PBR), Tspo (gene 24230) (UniProt P16257); assay: NVS_MP_rPBR: NovaScreen (NVS) Membrane Protein Assay for rat Peripheral-type Benzodiazepine Receptor (PBR) (AID 2283335)
# Sequence of rat Peripheral-type Benzodiazepine Receptor (PBR), Tspo (gene 24230) (P16257 whole entry, looked up): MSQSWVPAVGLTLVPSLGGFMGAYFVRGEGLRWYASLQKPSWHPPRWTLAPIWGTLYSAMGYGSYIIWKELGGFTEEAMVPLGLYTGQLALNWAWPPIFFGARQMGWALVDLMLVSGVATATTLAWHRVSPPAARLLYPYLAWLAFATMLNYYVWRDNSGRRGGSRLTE
# In short: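 Rat kidney membranes; radioligand binding with displacement, filter-based scintillation counting, 1 h incubation. Primary screen in duplicate at 25 uM, actives followed in concentration series; loss of binding vs DMSO.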
# [5] = target: bovine Estrogen Receptor (ER), ESR1 (gene 407238) (UniProt P49884); assay: NVS_NR_bER: NovaScreen (NVS) Nuclear Receptor Binding Assay for bovine Estrogen Receptor (ER) (AID 2283345);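 note: actives lower the bound radioligand count which means they displace the ER ligand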
# Sequence of bovine Estrogen Receptor (ER), ESR1 (gene 407238) (P49884 whole entry, looked up): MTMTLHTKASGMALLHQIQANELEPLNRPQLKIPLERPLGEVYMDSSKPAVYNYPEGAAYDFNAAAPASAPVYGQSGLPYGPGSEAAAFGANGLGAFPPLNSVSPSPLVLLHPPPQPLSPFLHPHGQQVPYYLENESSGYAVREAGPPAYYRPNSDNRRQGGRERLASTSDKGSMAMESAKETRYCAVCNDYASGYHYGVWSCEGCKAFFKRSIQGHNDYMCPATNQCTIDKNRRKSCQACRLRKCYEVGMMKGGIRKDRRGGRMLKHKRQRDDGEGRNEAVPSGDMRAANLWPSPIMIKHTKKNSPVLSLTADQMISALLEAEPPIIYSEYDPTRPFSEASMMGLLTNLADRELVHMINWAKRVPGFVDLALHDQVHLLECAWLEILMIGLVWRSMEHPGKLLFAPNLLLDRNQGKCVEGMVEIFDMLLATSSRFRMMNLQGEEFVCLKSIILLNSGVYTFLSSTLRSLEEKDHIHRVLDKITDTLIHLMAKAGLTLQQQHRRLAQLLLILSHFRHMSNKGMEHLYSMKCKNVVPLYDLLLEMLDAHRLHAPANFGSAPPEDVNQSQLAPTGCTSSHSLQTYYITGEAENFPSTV
# In short: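 Displacement of a radioligand from estrogen receptor in bovine uterine membrane preparations; scintillation signal taken at 18 hours, DMSO as baseline. Single-concentration duplicates (25 uM) preceded concentration-response follow-up of actives.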
# [6] = target: Estrogen receptor (Homo sapiens) (UniProt P03372); assay: NVS_NR_hER: NovaScreen (NVS) Nuclear Receptor Binding Assay for human Estrogen Receptor (ER) (AID 2283348)
# Sequence of Estrogen receptor (Homo sapiens) (P03372 whole entry, looked up, the tested form may be a part): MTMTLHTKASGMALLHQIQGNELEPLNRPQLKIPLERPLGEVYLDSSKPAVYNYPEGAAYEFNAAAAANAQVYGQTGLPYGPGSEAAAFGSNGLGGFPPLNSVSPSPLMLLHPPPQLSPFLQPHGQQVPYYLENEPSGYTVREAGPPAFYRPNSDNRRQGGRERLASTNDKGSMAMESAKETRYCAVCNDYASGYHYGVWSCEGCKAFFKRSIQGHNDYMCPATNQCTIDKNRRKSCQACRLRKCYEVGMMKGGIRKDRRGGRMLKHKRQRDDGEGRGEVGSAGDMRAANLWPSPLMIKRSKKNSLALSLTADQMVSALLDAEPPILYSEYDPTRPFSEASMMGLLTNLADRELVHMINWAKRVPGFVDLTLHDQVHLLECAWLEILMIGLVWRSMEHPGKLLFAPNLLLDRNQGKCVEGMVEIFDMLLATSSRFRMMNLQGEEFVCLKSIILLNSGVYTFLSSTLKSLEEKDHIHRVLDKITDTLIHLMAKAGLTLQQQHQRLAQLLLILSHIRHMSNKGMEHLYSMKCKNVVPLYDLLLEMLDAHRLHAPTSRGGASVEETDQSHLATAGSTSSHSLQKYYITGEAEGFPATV
# In short: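 Scintillation signal from bound radioligand was measured 18 hours after chemical addition to cell-free MCF7 protein extracts, with DMSO as baseline. Activity was scored as signal loss; compounds ran first at 25 uM in duplicate.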
# [7] = target: Estrogen receptor (Homo sapiens) (UniProt P03372); assay: OT_ER_ERaERa_1440: Odyssey Thera (OT) 24-hour HEK293T Protein-Complementation Assay for Estrogen Receptor-alpha/-alpha Homodimer (AID 2283349);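 note: hits raise fluorescence above DMSO for agonists and antagonists alike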
# In short: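 Protein-fragment complementation between two human ERα ligand-binding domains (aa 310-547) in stably transfected HEK293T cells was monitored after 24 h treatment, using fluorescence intensity relative to vehicle controls.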
# [8] = target: Estrogen receptor (Homo sapiens) (UniProt P03372); assay: OT_ER_ERaERa_0480: Odyssey Thera (OT) 8-hour HEK293T Protein-Complementation Assay for Estrogen Receptor-alpha/-alpha Homodimer (AID 2283351);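 note: rise in fluorescence from reassembled reporter fragments on ERα LBD homodimer in nucleus or whole cell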
# In short: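 The readout is complementation of fragments fused to the human ER alpha ligand-binding domain (aa 310-547), stably expressed in HEK293T cells. After 8 h of exposure, the increase in nuclear/cytoplasmic fluorescence was measured by laser scanning cytometry and fitted relative to DMSO.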
# [9] = NVS_IC_rCaBTZCHL: NovaScreen (NVS) Ion Channel Assay for Calcium Channel, Type L, Benzothiazepine Site (CaBTZCHL) (AID 2283337)
# In short: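 Radioligand displacement at the benzothiazepine site using rat cortical membranes; bound label measured by filtration and scintillation counting 1.5 h after dosing. Single-point 25 uM in duplicate, then concentration series; DMSO baseline.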
# [10] = target: Sodium channel protein type 1 subunit alpha (Rattus norvegicus) (UniProt P04774); assay: NVS_IC_rNaCh_site2: NovaScreen (NVS) Ion Channel Assay for rat Sodium Channel, Site 2 (NaCh) (AID 2283322);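 note: hit means loss of radioligand binding signal relative to DMSO so AC50 marks displacement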
# Description: NVS_IC_rNaCh_site2 is a biochemical, single-readout assay that uses extracted gene-proteins from Rat forebrain membranes in a tissue-based cell-free assay. Measurements were taken 1 hour after chemical dosing in a 48-well plate.NVS_IC_rNaCh_site2 is one of one assay component(s) measured or calculated from the NVS_IC_rNaCh_site2 assay. It is designed to make measurements of radioligand binding, a form of binding reporter, as detected with scintillation counting signals by Filter-based radiodetection technology.Data from the assay component NVS_IC_rNaCh_site2 was analyzed into 1 assay endpoint. This assay endpoint, NVS_IC_rNaCh_site2, was analyzed in the positive analysis fitting direction relative to DMSO as the negative control and baseline of activity. Using a type of binding reporter, loss-of-signal activity can be used to understand changes in the binding as they relate to the gene Scn1a. Furthermore, this assay endpoint can be referred to as a primary readout, because the performed assay has only produced 1 assay endpoint. To generalize the intended target to other relatable targets, this assay endpoint is annotated to the ion channel intended target family, where the subfamily is sodium channel.
# as §1, with “The follow-up (secondary) screen tested active chemical-pairs in concentration series, as well as a few additional assays not tested in the primary screen, some selected negative inactives, and several cases re-run in the concentration series for confirmatory purposes.” left out
compound,measurement,setting,value
CCCCC/C=C\C/C=C\CCCCCCCC(=O)OC,AC50,[1],25 µM (active)
same,AC50,[2],16.9 µM (active)
same,AC50,[3],8.31 µM (active) and 6.11 µM (active)
same,AC50,[4],9.68 µM (active) and 8.87 µM (active)
same,outcome,[5],inactive
same,AC50,[6],6.14 µM (active)
same,outcome,[6],inactive
same,outcome,[7],inactive
same,outcome,[8],inactive
Cc1ccc(N)c([N+](=O)[O-])c1,outcome,[1],inactive
C/C=C\C/C=C/CCCCCCCCOC(C)=O,AC50,[3],16.3 µM (active)
same,AC50,[4],17.2 µM (active)
same,outcome,[6],inactive
CCCCCCCC[N+](C)(CCCCCCCC)CCCCCCCC,AC50,[3],3.77 µM (active)
same,outcome,[7],inactive
same,outcome,[8],inactive
CC1=Nc2ccc3ccccc3c2C1(C)C,outcome,[5],inactive
O=c1cc(-c2ccccc2)oc2ccccc12,AC50,[3],12.6 µM (active)
same,AC50,[4],3.68 µM (active)
same,outcome,[5],inactive
same,outcome,[6],inactive
same,outcome,[7],inactive
same,outcome,[8],inactive
CCO[Si](CCCN=C=O)(OCC)OCC,outcome,[9],inactive
O=C(Nc1ccccc1SSc1ccccc1NC(=O)c1ccccc1)c1ccccc1,AC50,[3],6.22 µM (active)
same,outcome,[4],inactive
same,outcome,[6],inactive
CCCCCCCCc1ccc(Nc2ccc(CCCCCCCC)cc2)cc1,outcome,[1],inactive
COc1ccc(C(Cl)=C(c2ccc(OC)cc2)c2ccc(OC)cc2)cc1,outcome,[5],inactive
same,AC50,[6],7.49 µM (active)
CCCCCCCCCCCCCOP(=O)(O)O,AC50,[3],18.4 µM (active)
same,outcome,[5],inactive
same,outcome,[6],inactive
same,outcome,[7],inactive
same,outcome,[8],inactive
COCc1c(C(C)C)nc(C(C)C)c(/C=C/[C@@H](O)C[C@@H](O)CC(=O)O)c1-c1ccc(F)cc1,AC50,[10],1.81 µM (active)
CCCCCCCCCCCCCCCC[N+](C)(C)CC,AC50,[2],2.05 µM (active)
same,outcome,[10],inactive
same,AC50,[3],35.8 µM (active)
same,outcome,[6],inactive
C=COCCCC,AC50,[1],25 µM (active)
Cc1ccc(C2OC[C@@H]3OC(c4ccc(C)cc4)O[C@H]([C@H](O)CO)[C@@H]3O2)cc1 (stereo partly drawn),outcome,[1],inactive
CCOc1nc(F)cc2nc(S(=O)(=O)Nc3c(Cl)cccc3C(=O)OC)nn12,AC50,[3],1.63 µM (active)
CC(C)c1ccc2c(C(C)C)cc(C(C)C)c(S(=O)(=O)O)c2c1,outcome,[4],inactive
same,outcome,[6],inactive
same,outcome,[7],inactive
same,outcome,[8],inactive
O=C1CCCCCN1SSN1CCCCCC1=O,outcome,[5],inactive
[Cl][Bi]([Cl])([c]1ccccc1)([c]1ccccc1)[c]1ccccc1,outcome,[5],inactive
same,outcome,[6],inactive
CCOC(=O)c1ccccc1C(=C1C=C(Br)C(=O)C(Br)=C1)c1cc(Br)c(O)c(Br)c1,outcome,[5],inactive
Cc1cc(O)c(Cl)c(C)c1Cl,outcome,[5],inactive
COc1ccc(-c2coc3cc(O)ccc3c2=O)cc1,outcome,[5],inactive
same,AC50,[6],7.09 µM (active)
CCC(=O)Oc1ccc(/C(CC)=C(\CC)c2ccc(OC(=O)CC)cc2)cc1,AC50,[5],0.00521 µM (active)
same,AC50,[6],0.00229 µM (active)
O=S(=O)(O)c1ccccc1C=Cc1ccc(-c2ccc(C=Cc3ccccc3S(=O)(=O)O)cc2)cc1,AC50,[3],0.6 µM (active)
same,AC50,[4],2.43 µM (active)
same,outcome,[5],inactive
same,outcome,[6],inactive
same,outcome,[8],inactive
CC(=O)c1ccc2c(c1)CCCC2,AC50,[5],5.86 µM (active)
CCOC(=O)[C@H](C)O,outcome,[10],inactive
S=C(NC1CCCCC1)NC1CCCCC1,AC50,[1],1.56 µM (active)
same,outcome,[5],inactive
same,outcome,[6],inactive
Cc1ccc(N/N=c2\c(=O)cc/c(=N/Nc3ccc(S(=O)(=O)O)cc3)c2=O)c(C)c1,AC50,[3],7.15 µM (active)
same,AC50,[4],5.26 µM (active)
same,outcome,[7],inactive
same,outcome,[8],inactive
O=C(c1ccc(O)cc1)c1ccc(O)cc1O,AC50,[5],2.12 µM (active)
same,AC50,[6],0.481 µM (active)
CN(C)c1ccc(C(=N)c2ccc(N(C)C)cc2)cc1,AC50,[3],2.62 µM (active)
same,AC50,[4],11.6 µM (active)
same,outcome,[6],inactive
same,AC50,[7],33.4 µM (active)
same,AC50,[8],59.1 µM (active)
CCC(C)OC(=O)c1ccc(O)cc1 (stereo not drawn),AC50,[5],9.45 µM (active)
same,AC50,[6],0.603 µM (active)
Nc1ccc(Oc2ccc(N)c(N)c2)cc1,outcome,[5],inactive
same,outcome,[6],inactive
C1=Cc2ccccc2C1,AC50,[3],15.2 µM (active)
same,outcome,[7],inactive
same,outcome,[8],inactive
Cc1cccc(N(C)C(=S)Oc2ccc3ccccc3c2)c1,outcome,[5],inactive
same,outcome,[6],inactive
CC/C=C\C/C=C\C/C=C\CCCCCCCC(=O)O,AC50,[3],11.6 µM (active)
same,AC50,[6],25 µM (active)
same,outcome,[7],inactive
same,outcome,[8],inactive
O=C1Nc2ccccc2C1(c1ccc(O)cc1)c1ccc(O)cc1,outcome,[5],inactive
same,outcome,[6],inactive
CC(C)c1ccc2c(c1)CC[C@H]1[C@](C)(CN)CCC[C@]21C,outcome,[6],inactive
C#CC1(O)CC[C@H]2[C@@H]3CCC4=CCCC[C@@H]4[C@H]3CC[C@@]21C (stereo partly drawn),AC50,[5],6.05 µM (active)
same,AC50,[6],0.258 µM (active)
same,outcome,[6],inactive
CCOC(=O)N1CCC(=C2c3ccc(Cl)cc3CCc3cccnc32)CC1,outcome,[5],inactive
same,AC50,[6],0.0259 µM (active)
